# Only some compounds are listed: those with a hit (about 2.2% of all), similar ones and a draw of the others.
# BaF3 parental = counter-screen for JAK2V617F inhibitors: parental Ba/F3 viability inhibitors | CellTiter-Glo ATP luminescence | inhibition, % at 5.6 µM | 1.1% of 220,000 active | AID 1486;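 active means inhibition above a per-campaign cutoff, the mean inhibition of all tested compounds plus 3 SD, cut at about 27% in these data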;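 further: 0% = DMSO wells and 100% = JAK Inhibitor I control wells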
# aSyn UTR inh = 5' untranslated region of α-synuclein, MLPCN primary screen. alpha-synuclein 5'UTR reporter, inhibitor activity. inhibition, % (tested at 7.5 µM). 0.82% of 300,000 active. AID 1813; in the data active means inhibition above about 60%;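 further: H4 neuroglioblastoma cells stably carrying SNCA 5'UTR luciferase fusion; 0% = DMSO wells and 100% = positive control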
# APP 5UTR inh = APP translation inhibition; SH-SY5Y APP 5'UTR-luciferase reporter, luminescence; AID 1285; inhibition, % at 2 µM; 0.82% of 190,000 active;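 active means inhibition above a set limit, derived from the sample mean plus 3 SD, cut at about 45% in these data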
# KLF5 inh = kruppel-like factor 5 inhibition; DLD-1 KLF5 promoter-luciferase reporter, luminescence; inhibition, % at 5 µM; 0.23% of 290,000 active; AID 1700;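 active means inhibition above a per-plate limit of that plate's mean compound inhibition plus 3 SD, cut at about 60% in these data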;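 further: 0% = DMSO wells and 100% = LY294002 at 200 µM; higher means less KLF5 promoter-driven luciferase light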
# Ba/F3 V617F tox = loss of viability in JAK2V617F-driven Ba/F3 cells | Ba/F3 EpoR-JAK2V617F viability, ATP luminescence | inhibition, % at 5.6 µM | AID 1446 | 1.1% of 220,000 active;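 active means inhibition above the campaign mean plus 3 SD over all tested compounds, cut at about 24% in these data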;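 further: cytokine-independent growth of Ba/F3 cells driven by EpoR plus mutant JAK2; 0% = DMSO-treated cells and 100% = JAK inhibitor I control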
# IEC-6 cytotox = kills IEC-6 intestinal cells in KLF5 counter-screen; IEC-6 cytotoxicity, luminescence viability; 0.78% of 290,000 active; inhibition, % at 5 µM; in the data active means inhibition above about 22%;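 further: 0% = plate median of test compound wells and 100% = cytotoxic reference compound wells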
# * = called active by the depositor; . = no result shown.
SMILES,BaF3 parental,aSyn UTR inh,APP 5UTR inh,KLF5 inh,Ba/F3 V617F tox,IEC-6 cytotox
CS(=O)(=O)c1nc(-c2ccc(F)cc2)cc(C(F)(F)F)n1,8,-126,30,-41,15,25*
O=C(N/N=C\c1c(O)ccc2ccccc12)c1ccc(O)cc1,.,75*,.,53,.,0
O=C(NCc1ccccn1)C(=O)NCc1ccccn1,54*,-16,9,-24,-3,-1
O=C(N/N=C/c1c[nH]c2ccccc12)c1cc(-c2ccc3ccccc3c2)n[nH]1,13,-37,88*,-122,9,2
COc1cc2ccccc2cc1C(=O)Nc1ccc(O)cc1,.,-138,.,-165,.,4
CCn1c(C)c2c(C)nnc(C)c2c1C,9,0,-11,-7,5,0
O=c1[nH][nH]cc1C=Nc1ccc(Cl)cc1Cl,5,-53,64*,-3,4,0
CCOc1cc(N2CCOCC2)c(OCC)cc1NC(=O)c1cc(-c2ccco2)nc2ccccc12,8,114*,49*,-12,1,2
Cn1c(=O)cc(OCCCC(=O)NC2CCCC2)c2ccccc21,45*,-8,-2,-45,51*,21
C/C(N)=C(/C#N)C(=O)COC(=O)CCSc1ccccc1Cl,2,-6,81*,-13,-3,1
CCC(C)NS(=O)(=O)c1ccc(NC(C)=O)cc1 (stereo not given),2,1,-27,-4,0,5
O=C(O)[C@@H]1CCCC[C@@H]1C(=O)N1CCc2ccccc2C1CN1C(=O)c2ccccc2C1=O (stereo not given in full),-2,68*,20,-29,-3,-1
CCOC(=O)c1[nH]c2ccc(OC)cc2c1NC(=O)c1nonc1C,0,6,46*,-21,3,0
CCCCSc1nnc(-c2ccc(C)cc2)n1C,35*,-109,-38,-41,31*,5
Cc1cc(C)c(NC(=O)COC(=O)c2ccc([N+](=O)[O-])s2)c(C)c1,3,18,-12,6,2,8
CCOc1ccc2c(c1)[N+](C)(C)C(C)(C)C=C2C,60*,-17,21,-30,54*,5
COc1cc(/C=C2/NC(=O)N(Cc3ccccc3F)C2=O)ccc1O,65*,-3,36,-15,85*,4
O=C(NC(Cc1ccccc1)c1ccc2c(c1)OCCCO2)c1ccccc1 (stereo not given),1,-16,-16,-6,-4,1
CCOc1cc(Br)c(C(C)NC(=O)c2cccnc2)cc1OCC (stereo not given),.,10,.,.,.,.
COc1cc(Br)cc(/C=N/NC(=O)Cc2ccc(C(F)(F)F)cc2[N+](=O)[O-])c1O,5,68*,33,-38,-2,-2
CCOC(=O)CN1C(=O)/C(=C2\SC(=S)N(NC(=O)c3cccnc3)C2=O)c2ccccc21,.,7,.,-19,.,-8
Cc1ccc(NC(=O)c2ccc(S(=O)(=O)N3CCOCC3)cc2)cc1,.,-20,.,-8,.,-1
CC(=O)c1ccc[n+](CC(=O)NC(C)c2ccccc2)c1 (stereo not given),.,2,.,-9,.,-8
Cc1cc(NCc2ccccn2)n2nc(C)c(-c3ccc(Cl)cc3)c2n1,0,.,.,-6,-1,12
Cc1cc(C)nc(SCC(=O)NN=C2CCCC2)n1,8,7,17,-34,2,3
SMILES,BaF3 parental,aSyn UTR inh,APP 5UTR inh,KLF5 inh,Ba/F3 V617F tox,IEC-6 cytotox
O=c1c(Cl)c(N2CCCCC2)cnn1-c1nc2ccccc2[nH]1,15,93*,-97,50,16,16
CCOC(=O)c1c(C)[nH]c(C)c1S(=O)(=O)N1CCN(c2ccc([N+](=O)[O-])cc2)CC1,.,51,.,-17,.,7
CCN(CC)C(=S)SCc1csc(CC(=O)Nc2ccccc2C)n1,.,7,.,-30,.,1
COC(=O)c1ccccc1NC(=O)CSc1nc(-c2ccco2)cc(C(F)(F)F)n1,5,.,73*,-11,-1,-2
CCSc1ncc(Cl)c(C(=O)Nc2ccc(S(N)(=O)=O)cc2)n1,.,5,.,-12,.,2
CCCC(=O)N1CCN(c2ccc(NC(=O)c3ccc([N+](=O)[O-])o3)cc2Cl)CC1,82*,-118,98*,-41,94*,0
CCCCN(CCCC)C(=O)c1cc2ccccc2c(=O)o1,37*,18,26,12,19,-6
CN1/C(=C\C(=S)NC(=O)c2ccccc2Cl)C(C)(C)c2ccccc21,63*,-26,-21,-38,70*,8

# High-throughput results deposited in PubChem by several laboratories.
